TGFb inhibitor – inhibitors of TGF-b signaling. HepG2 CAGA-GFP TGF-b/SMAD3 reporter, GFP fluorescence, 18 h; TGF-beta stimulated, 500 pg/mL final. Potency, µM (series often up to 46.1 µM), inactives show at the highest dose activity, negative = inhibition, most hits filed as inhibitors. hit rate 1.2% among 410,000; also: potency is read from the fitted curve at half-maximal effect; % is scaled to controls: 0 for no effect and ±100 for the full control effect; nearly all actives have a fitted effect of over 65% in size
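Smad-responsive CAGA-GFP expression was quantified in HEPG2 cells exposed to compounds and 500 pg/mL final TGF-beta for 18 h at 37 degrees C; unstimulated wells defined full inhibition.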
HepG2 viability – HepG2 cytotoxicity, counter-screen for TGF-b inhibitors; HepG2 CAGA-GFP viability, ATP luminescence, 18 h; Potency, µM (series often up to 46.1 µM), without a hit: at the highest dose activity change, negative = cytotoxicity, hits mostly cytotoxic; hit rate 0.76% among 410,000; AID 588856; also: potency is read from the fitted curve at half-maximal effect
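HepG2 CAGA-GFP cells (1000/well, DMEM with 1% FBS) received compound, then TGF-beta at 500 pg/mL final, and were incubated 18 hours at 37 degrees C. Viability was read by CellTiter-Glo luminescence. Media-only wells were set as complete cell-killing and DMSO as no toxicity.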
TDP1 cell noCPT – qHTS for Inhibitors of human tyrosyl-DNA phosphodiesterase 1 (TDP1): qHTS in cells in absence of CPT. DT40 Tdp1-/- hTDP1 cells, no CPT, ATP luminescence, 48 h. Potency, µM (top dose mostly 46.2 µM), for inactives: at the highest dose activity change, negative = growth inhibition, usual class: inhibitors. hit rate 15% among 420,000. AID 686978, 2013; also: potency is read from the fitted curve at half-maximal effect; % is scaled to controls: 0 for no effect and ±100 for the full control effect; nearly all actives have a fitted effect of over 55% in size
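Luminescent ATP content (CellTiter-Glo) served as the growth readout. Knockout chicken DT40 cells expressing human TDP1 were exposed to compounds without camptothecin for a minimum 48 hr at 37 °C.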
TDP1 cell CPT – growth inhibition of DT40 Tdp1-/-;hTDP1 cells with camptothecin (screen for TDP1 inhibitors); chicken DT40 Tdp1-/-;hTDP1 cells + 20 nM CPT, ATP luminescence, 48 h; Potency, µM (doses to about 46.2 µM), for the others: at the highest dose activity change, negative = growth inhibition, most hits filed as inhibitors; hit rate 12% among 420,000; also: potency is read from the fitted curve at half-maximal effect; % is scaled to controls: 0 for no effect and ±100 for the full control effect; nearly all actives have a fitted effect of over 55% in size
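Chicken DT40 Tdp1-/- cells complemented with human TDP1, 400 cells/well, exposed to compounds plus 20 nM camptothecin for at least 48 h at 37 C; viability read as ATP content by CellTiter-Glo luminescence.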
TDP1 block – TDP1 (human) enzyme inhibition | Potency, µM (series often up to 130 µM), without a hit: at the highest dose activity change, negative = inhibition, most hits filed as inhibitors | hit rate 0.28% among 350,000 | Q9NUW8 | recombinant TDP1, AlphaScreen DNA substrate cleavage; also: potency is read from the fitted curve at half-maximal effect; % is scaled to controls: 0 for no effect and ±100 for the full control effect; nearly all actives have a fitted effect of over 40% in size
Target sequence (Q9NUW8 whole entry, looked up): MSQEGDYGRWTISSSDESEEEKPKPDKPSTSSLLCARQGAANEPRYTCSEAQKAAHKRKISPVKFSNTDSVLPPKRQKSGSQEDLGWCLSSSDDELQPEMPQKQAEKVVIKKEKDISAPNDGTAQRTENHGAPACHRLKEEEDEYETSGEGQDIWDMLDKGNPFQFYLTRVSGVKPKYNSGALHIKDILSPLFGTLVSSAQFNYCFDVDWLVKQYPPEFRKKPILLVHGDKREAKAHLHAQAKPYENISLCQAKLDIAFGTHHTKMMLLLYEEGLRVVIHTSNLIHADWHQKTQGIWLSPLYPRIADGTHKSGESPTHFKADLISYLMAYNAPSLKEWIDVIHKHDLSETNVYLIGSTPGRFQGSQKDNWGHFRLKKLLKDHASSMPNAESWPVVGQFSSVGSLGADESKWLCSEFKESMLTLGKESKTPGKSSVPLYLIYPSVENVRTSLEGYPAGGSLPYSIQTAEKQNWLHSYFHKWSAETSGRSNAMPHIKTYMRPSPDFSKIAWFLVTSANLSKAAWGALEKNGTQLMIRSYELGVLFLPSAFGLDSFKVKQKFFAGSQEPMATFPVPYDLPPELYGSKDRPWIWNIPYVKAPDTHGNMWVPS
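Recombinant E. coli-expressed Tdp1 (1 nM) preincubated with compound 15 min at RT, then 5'-biotin/3'-phosphotyrosine-FITC DNA substrate (15 nM) added for 5 min. AlphaScreen beads (10 ug/ml) added, 10 min RT; tyrosine-FITC cleavage read as signal loss.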
IL1B secr inh – inflammasome signaling inhibition, IL-1 beta readout. THP-1 LPS/ATP IL-1B secretion, AlphaLISA, 16 h; active compounds read low. activity change, % at 57.5 µM. hit rate 4.7% among 360,000; in the data active = activity change below about -50%; inconclusive = mostly about -30% to -49%; also: % is scaled to controls: 0 for no effect and ±100 for the full control effect
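Secreted IL-1B measured by AlphaLISA bead assay after 16 h compound exposure of THP-1 cells; compounds (final up to 57.5 uM) added 1 h before LPS (250 ng/mL) and ATP (1.25 mM) stimulation; lower signal means less secretion.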
* marks the source's active call; other numbers are inactive results; [ ] = another dose, or the depositor's remark. A selection: hits, their analogues and other compounds. The true share with any hit is near 19%. Unless noted, calls follow the shape of the dose curve; as a rule, active = well fitted curve in the direction sought with a large enough effect; inconclusive = small, poorly fitted or top-dose-only effect, or another doubt; inactive = no such curve, though single readings can be large; an effect the other way counts as inactive or inconclusive.

Screening CCc1cc2cc(C)cc(C)c2nc1Cl returned TGFb inhibitor -3%, HepG2 viability -1%, TDP1 cell noCPT inconclusive, TDP1 cell CPT 5%, TDP1 block -2% and IL1B secr inh 15.
`Cc1c(/C=N/NC(=O)c2cccnc2)c2ccccc2n1Cc1ccccc1` gave TGFb inhibitor inconclusive, HepG2 viability -3%, TDP1 cell noCPT 7.3µM*, TDP1 cell CPT 12µM*, TDP1 block 9% and IL1B secr inh 56.
For CCCN1CCN(CCNC(=O)Nc2cc(Cl)c(OC)cc2OC)CC1 the results were TGFb inhibitor inconclusive, HepG2 viability 1%, TDP1 cell noCPT 10%, TDP1 cell CPT -22% and TDP1 block -5%.
Screening CCn1c(NCc2ccco2)nc2c1c(=O)n(C)c(=O)n2C returned TGFb inhibitor 0%, HepG2 viability -3%, TDP1 cell noCPT 12µM*, TDP1 cell CPT inconclusive, TDP1 block 1% and IL1B secr inh -4.
Screening Cc1ccc(C)c(N2CCN(C(=O)c3ccc(CS(=O)(=O)c4ccccc4C)o3)CC2)c1 returned TGFb inhibitor -18%, HepG2 viability -44%, TDP1 cell noCPT 18µM*, TDP1 cell CPT 18µM*, TDP1 block 6% and IL1B secr inh 1.
Screening C=C(C)c1cccc(C(C)(C)NC(=O)N(Cc2ccccc2)Cc2ccco2)c1 returned TGFb inhibitor 19%, HepG2 viability -1%, TDP1 cell noCPT 21µM*, TDP1 cell CPT 16µM*, TDP1 block 2% and IL1B secr inh -19.
`O=C(Cn1ccn(-c2cccc(Cl)c2)c(=O)c1=O)NCCc1ccccc1` gave TGFb inhibitor 4%, HepG2 viability -12%, TDP1 cell noCPT 0%, TDP1 cell CPT 1% and TDP1 block -3%.
For CCC(Cn1nnc2ccccc2c1=O)NC(=O)Nc1ccc(C)c(C)c1 (stereo not given) the results were TGFb inhibitor -15%, HepG2 viability -6%, TDP1 cell noCPT inconclusive, TDP1 cell CPT inconclusive and TDP1 block 2%.
CCOC(=O)c1ccn(-c2nc(-c3cccc(OC)c3)cc(C(F)(F)F)n2)n1 was read as TGFb inhibitor 1%, HepG2 viability -2%, TDP1 cell noCPT 21µM*, TDP1 cell CPT 15µM* and TDP1 block -2%.
For COc1cc2ncc3c(-c4ccccc4)nn(-c4ccc(C)cc4)c3c2cc1OC the results were TGFb inhibitor inconclusive, HepG2 viability -34%, TDP1 cell noCPT 16µM*, TDP1 cell CPT 16µM* and TDP1 block 6%.
Screening Cc1c(/C=N/NC(=O)c2cccs2)c2ccccc2n1Cc1ccccc1Cl returned TGFb inhibitor -6%, HepG2 viability 6%, TDP1 cell noCPT 21µM*, TDP1 cell CPT 16µM*, TDP1 block 2% and IL1B secr inh 28.
For CC(C)C[C@H]1CNC(=S)N1C[C@H]1CCCN1C[C@H](Cc1ccc(O)cc1)N1C[C@H](CC(C)C)N(CCc2ccccc2)C1=S the results were TGFb inhibitor inconclusive, HepG2 viability -4%, TDP1 cell noCPT 21µM*, TDP1 cell CPT inconclusive and IL1B secr inh -63*.
Screening CC(C)C[C@@H](CC(=O)N[C@@H](CCC(=O)O)CC(=O)O)NC(=O)[C@@H]1CCCC[C@H]1NC(=O)C[C@H](CCCN)NC(=O)C[C@H](Cc1c[nH]c2ccccc12)NC(=O)[C@@H]1CNCC[C@H]1N returned TDP1 block 2%.
CCc1ccc(CNC(=O)C2CCN(c3nnc(-n4c(C)ccc4C)s3)CC2)cc1 was read as HepG2 viability -35%, TDP1 cell noCPT 8.2µM*, TDP1 cell CPT inconclusive and TDP1 block 8%.
For O=C(COc1ccc(Br)cc1)Nc1ccc(C(=O)OC2CCCCC2)cc1 the results were TGFb inhibitor 28%, HepG2 viability -6%, TDP1 cell noCPT inconclusive, TDP1 cell CPT inconclusive and TDP1 block 3%[12.3 µM].
Screening COc1ccc(Cl)cc1NC(=O)c1cc(S(=O)(=O)N2CCc3ccccc32)cn1C returned TGFb inhibitor -29%, HepG2 viability -21%, TDP1 cell noCPT -10%, TDP1 cell CPT 1% and TDP1 block 6%.
CC(=O)NNC(=S)Nc1cc(S(=O)(=O)N(C)C)ccc1C was read as TGFb inhibitor 2%, HepG2 viability -5%, TDP1 cell noCPT inconclusive, TDP1 cell CPT -2%, TDP1 block 2% and IL1B secr inh 10.
Cc1cccc2sc(N)nc12 was read as TDP1 block 6%.
`COc1ccc(C2=NS(=O)(=O)N(C)C(C(=O)Nc3ccc(C)cc3)=C2)cc1` gave TGFb inhibitor -12%, HepG2 viability -26%, TDP1 cell noCPT 21µM*, TDP1 cell CPT inconclusive and IL1B secr inh -24.
`O=C(COc1ccccc1Cl)N1CCN(c2ccc([N+](=O)[O-])c(N3CCCCC3)c2)CC1` gave TGFb inhibitor 4%, HepG2 viability -6%, TDP1 cell noCPT 23µM*, TDP1 cell CPT inconclusive, TDP1 block 0% and IL1B secr inh inconclusive.
S=C1NCN(Cc2ccco2)CN1CCc1ccccc1 was read as TGFb inhibitor 0%, HepG2 viability -38%, TDP1 cell noCPT inconclusive, TDP1 cell CPT inconclusive, TDP1 block 0% and IL1B secr inh -2.
Screening O=c1[nH]cnc2scc(-c3ccc(F)cc3)c12 returned TGFb inhibitor -4%, HepG2 viability 2%, TDP1 cell noCPT inconclusive, TDP1 cell CPT -29%, TDP1 block 2% and IL1B secr inh -23.
For Cc1cccc(OCC(=O)Nc2ccc(Cl)c(-c3nc4ncccc4o3)c2)c1C the results were TGFb inhibitor -4%, HepG2 viability -15%, TDP1 cell noCPT 16µM*, TDP1 cell CPT 18µM* and TDP1 block 2%.
`CCOC(=O)Cc1ccc(Nc2nc3cc(-c4sccc4C)sc3c(=O)n2C)cc1` gave TGFb inhibitor inconclusive, HepG2 viability -27%, TDP1 cell noCPT 3.7µM*, TDP1 cell CPT 2.9µM* and IL1B secr inh 0.
`CCCCNc1c(-c2ccc(-c3ccc(OC)cc3)c(OC)c2)nc2ccccn12` gave TGFb inhibitor inconclusive, HepG2 viability -73%, TDP1 cell noCPT 13µM*, TDP1 cell CPT 18µM*, TDP1 block 8% and IL1B secr inh -75*.
For CCOC(=O)CN(C(=O)CSc1nnnn1C)c1ccccc1 the results were TGFb inhibitor 3%, HepG2 viability 5%, TDP1 cell noCPT -6%, TDP1 cell CPT 5%, TDP1 block 1% and IL1B secr inh 32.

Screening data (PubChem)
